# In PubChem BioAssay AID1159580 (chemical genetic matrix, 2015):
# The whole screen tested about 5,500 compounds, of which about 2,000 (36%) were called active. About 18% were inconclusive and are not listed. The list shows a part of the results. A number with no mark means an inactive call. Rule as the data show it: active = normalized growth mostly below about 0.91 (no sharp cut-off); inconclusive = no clear call, values can overlap the other calls; inactive = mostly above about 0.92.
# Assay: chemical genetic growth profiling, strain panel (AID 1159580);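 also: tested at 20 µM; growth read once vehicle control cultures reached saturation at 30 °C; 1 = growth at the plate median or of vehicle wells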
# Conditions: growth OD
# [1] = S. cerevisiae deletion strains, locus YDL101C, strain DUN1, stronger effect = lower value
# [2] = S. cerevisiae deletion strains, locus YHR030C, strain SLT2, stronger effect = lower value
structure (smiles),measurement,setting,value
O=C(NNC(=O)c1csc(-c2cccs2)n1)c1ccc(C(F)(F)F)cc1,normalized growth,"S. cerevisiae deletion strains, locus YAR019C, strain CDC15, stronger effect = lower value",0.972
same,normalized growth,"S. cerevisiae deletion strains, locus YBL105C, strain PKC1, stronger effect = lower value",0.967
same,normalized growth,"S. cerevisiae deletion strains, locus YBR135W, strain CKS1, stronger effect = lower value",0.955
same,normalized growth,"S. cerevisiae deletion strains, locus YBR136W, strain MEC1, stronger effect = lower value",0.979
same,normalized growth,"S. cerevisiae deletion strains, locus YBR160W, strain CDC28, stronger effect = lower value",0.965
same,normalized growth,"S. cerevisiae deletion strains, locus YDL017W, strain CDC7, stronger effect = lower value",0.961
same,normalized growth,"S. cerevisiae deletion strains, locus YDL028C, strain MPS1, stronger effect = lower value",0.958
same,normalized growth,[1],0.901 (active)
same,normalized growth,"S. cerevisiae deletion strains, locus YDL108W, strain KIN28, stronger effect = lower value",0.972
same,normalized growth,"S. cerevisiae deletion strains, locus YDL132W, strain cdc53, stronger effect = lower value",0.946
same,normalized growth,"S. cerevisiae deletion strains, locus YDL214C, strain PRR2, stronger effect = lower value",0.657 (active)
same,normalized growth,"S. cerevisiae deletion strains, locus YDR052C, strain DBF4, stronger effect = lower value",0.964
same,normalized growth,"S. cerevisiae deletion strains, locus YDR054C, strain cdc34, stronger effect = lower value",0.961
same,normalized growth,"S. cerevisiae deletion strains, locus YDR226W, strain ADK1, stronger effect = lower value",0.967
same,normalized growth,"S. cerevisiae deletion strains, locus YDR477W, strain SNF1, stronger effect = lower value",0.572 (active)
same,normalized growth,"S. cerevisiae deletion strains, locus YER123W, strain YCK3, stronger effect = lower value",0.75
same,normalized growth,"S. cerevisiae deletion strains, locus YER133W, strain GLC7, stronger effect = lower value",0.863
same,normalized growth,"S. cerevisiae deletion strains, locus YFL009W, strain cdc4, stronger effect = lower value",0.967
same,normalized growth,"S. cerevisiae deletion strains, locus YFL029C, strain CAK1, stronger effect = lower value",0.959
same,normalized growth,"S. cerevisiae deletion strains, locus YFR003C, strain YPI1, stronger effect = lower value",0.964
same,normalized growth,"S. cerevisiae deletion strains, locus YFR019W, strain FAB1, stronger effect = lower value",0.99
same,normalized growth,"S. cerevisiae deletion strains, locus YFR028C, strain CDC14, stronger effect = lower value",0.949
same,normalized growth,"S. cerevisiae deletion strains, locus YGR040W, strain KSS1, stronger effect = lower value",0.832
same,normalized growth,"S. cerevisiae deletion strains, locus YGR052W, strain FMP48, stronger effect = lower value",0.779
same,normalized growth,"S. cerevisiae deletion strains, locus YGR092W, strain DBF2, stronger effect = lower value",0.154 (active)
same,normalized growth,[2],0.198 (active)
same,normalized growth,"S. cerevisiae deletion strains, locus YHR079C, strain IRE1, stronger effect = lower value",0.181 (active)
same,normalized growth,"S. cerevisiae deletion strains, locus YHR082C, strain KSP1, stronger effect = lower value",0.838
same,normalized growth,"S. cerevisiae deletion strains, locus YHR205W, strain SCH9, stronger effect = lower value",0.695
same,normalized growth,"S. cerevisiae deletion strains, locus YIL147C, strain SLN1, stronger effect = lower value",0.973
same,normalized growth,"S. cerevisiae deletion strains, locus YJL095W, strain BCK1, stronger effect = lower value",0.345 (active)
same,normalized growth,"S. cerevisiae deletion strains, locus YJL128C, strain PBS2, stronger effect = lower value",0.948
same,normalized growth,"S. cerevisiae deletion strains, locus YJL157C, strain FAR1, stronger effect = lower value",0.612 (active)
same,normalized growth,"S. cerevisiae deletion strains, locus YJR016C, strain ILV3, stronger effect = lower value",0.969
same,normalized growth,"S. cerevisiae deletion strains, locus YJR066W, strain TOR1 (second series), stronger effect = lower value",0.14 (active)
same,normalized growth,"S. cerevisiae deletion strains, locus YJR066W, strain TOR1, stronger effect = lower value",0.486
same,normalized growth,"S. cerevisiae deletion strains, locus YKL048C, strain ELM1, stronger effect = lower value",0.91
same,normalized growth,"S. cerevisiae deletion strains, locus YKL067W, strain YNK1, stronger effect = lower value",0.713 (active)
same,normalized growth,"S. cerevisiae deletion strains, locus YKL101W, strain HSL1, stronger effect = lower value",0.59 (active)
same,normalized growth,"S. cerevisiae deletion strains, locus YKL193C, strain SDS22, stronger effect = lower value",0.963
same,normalized growth,"S. cerevisiae deletion strains, locus YKL203C, strain TOR2, stronger effect = lower value",0.913
same,normalized growth,"S. cerevisiae deletion strains, locus YLR113W, strain HOG1, stronger effect = lower value",0.677 (active)
same,normalized growth,"S. cerevisiae deletion strains, locus YLR133W, strain CKI1, stronger effect = lower value",0.592 (active)
same,normalized growth,"S. cerevisiae deletion strains, locus YLR403W, strain SFP1, stronger effect = lower value",0.884
same,normalized growth,"S. cerevisiae deletion strains, locus YML070W, strain DAK1, stronger effect = lower value",0.887
same,normalized growth,"S. cerevisiae deletion strains, locus YMR001C, strain CDC5, stronger effect = lower value",0.949
same,normalized growth,"S. cerevisiae deletion strains, locus YMR205C, strain PFK2 (second series), stronger effect = lower value",0.666 (active)
same,normalized growth,"S. cerevisiae deletion strains, locus YMR277W, strain FCP1, stronger effect = lower value",0.957
same,normalized growth,"S. cerevisiae deletion strains, locus YNL006W, strain LST8, stronger effect = lower value",0.96
same,normalized growth,"S. cerevisiae deletion strains, locus YNL020C, strain ARK1, stronger effect = lower value",0.492 (active)
same,normalized growth,"S. cerevisiae deletion strains, locus YNL161W, strain CBK1, stronger effect = lower value",0.959
same,normalized growth,"S. cerevisiae deletion strains, locus YNL183C, strain NPR1, stronger effect = lower value",0.5 (active)
same,normalized growth,"S. cerevisiae deletion strains, locus YNL207W, strain RIO2, stronger effect = lower value",0.955
same,normalized growth,"S. cerevisiae deletion strains, locus YNL222W, strain SSU72, stronger effect = lower value",0.963
same,normalized growth,"S. cerevisiae deletion strains, locus YNL307C, strain MCK1 (second series), stronger effect = lower value",0.286 (active)
same,normalized growth,"S. cerevisiae deletion strains, locus YOL078W, strain AVO1, stronger effect = lower value",0.966
same,normalized growth,"S. cerevisiae deletion strains, locus YOL136C, strain PFK27, stronger effect = lower value",0.805
same,normalized growth,"S. cerevisiae deletion strains, locus YOR061W, strain CKA2, stronger effect = lower value",0.821
same,normalized growth,"S. cerevisiae deletion strains, locus YOR119C, strain RIO1, stronger effect = lower value",0.877
same,normalized growth,"S. cerevisiae deletion strains, locus YOR231W, strain MKK1, stronger effect = lower value",0.29 (active)
same,normalized growth,"S. cerevisiae deletion strains, locus YOR329C, strain SCD5, stronger effect = lower value",0.959
same,normalized growth,"S. cerevisiae deletion strains, locus YPL031C, strain PHO85, stronger effect = lower value",0.512 (active)
same,normalized growth,"S. cerevisiae deletion strains, locus YPL153C, strain RAD53, stronger effect = lower value",0.57 (active)
same,normalized growth,"S. cerevisiae deletion strains, locus YPL204W, strain HRR25, stronger effect = lower value",0.723
same,normalized growth,"S. cerevisiae deletion strains, locus YPL209C, strain IPL1, stronger effect = lower value",0.964
same,normalized growth,"S. cerevisiae deletion strains, locus YPL256C, strain CLN2, stronger effect = lower value",0.558 (active)
same,normalized growth,"S. cerevisiae deletion strains, locus YPR025C, strain CCL1, stronger effect = lower value",0.954
same,normalized growth,"S. cerevisiae deletion strains, locus YPR106W, strain ISR1, stronger effect = lower value",0.959
same,normalized growth,"S. cerevisiae deletion strains, locus YPR111W, strain DBF20, stronger effect = lower value",0.974
same,normalized growth,"S. cerevisiae deletion strains, strain NNK1, stronger effect = lower value",0.974
same,normalized growth,"S. cerevisiae deletion strains, strain TSCII, stronger effect = lower value",0.943
CC(=O)c1csc(-c2ccc(C(F)(F)F)cc2)n1,normalized growth,"S. cerevisiae deletion strains, locus YAL013W, strain DEP1, stronger effect = lower value",0.947
same,normalized growth,"S. cerevisiae deletion strains, locus YBR229C, strain ROT2, stronger effect = lower value",0.965
same,normalized growth,[1],0.977
same,normalized growth,"S. cerevisiae deletion strains, locus YDR150W, strain NUM1, stronger effect = lower value",0.977
same,normalized growth,"S. cerevisiae deletion strains, locus YEL061C, strain CIN8, stronger effect = lower value",0.967
same,normalized growth,"S. cerevisiae deletion strains, locus YGR078C, strain PAC10, stronger effect = lower value",0.949
same,normalized growth,[2],0.761
same,normalized growth,"S. cerevisiae deletion strains, locus YHR087W, strain rtc3, stronger effect = lower value",0.964
same,normalized growth,"S. cerevisiae deletion strains, locus YJR043C, strain POL32, stronger effect = lower value",0.988
same,normalized growth,"S. cerevisiae deletion strains, locus YJR075W, strain HOC1, stronger effect = lower value",0.928
same,normalized growth,"S. cerevisiae deletion strains, locus YKL190W, strain CNB1, stronger effect = lower value",0.994
same,normalized growth,"S. cerevisiae deletion strains, locus YLR039C, strain RIC1, stronger effect = lower value",0.882
same,normalized growth,"S. cerevisiae deletion strains, locus YLR058C, strain SHM2 (second series), stronger effect = lower value",0.955
same,normalized growth,"S. cerevisiae deletion strains, locus YLR085C, strain ARP6, stronger effect = lower value",0.762 (active)
same,normalized growth,"S. cerevisiae deletion strains, locus YLR262C, strain YPT6, stronger effect = lower value",0.943
same,normalized growth,"S. cerevisiae deletion strains, locus YML094W, strain GIM5, stronger effect = lower value",0.898
same,normalized growth,"S. cerevisiae deletion strains, locus YMR219W, strain ESC1, stronger effect = lower value",0.977
same,normalized growth,"S. cerevisiae deletion strains, locus YMR263W, strain SAP30, stronger effect = lower value",0.979
same,normalized growth,"S. cerevisiae deletion strains, locus YNL128W, strain TEP1, stronger effect = lower value",0.99
same,normalized growth,"S. cerevisiae deletion strains, locus YNL153C, strain GIM3, stronger effect = lower value",0.954
same,normalized growth,"S. cerevisiae deletion strains, locus YNL298W, strain CLA4 (second series), stronger effect = lower value",0.911
same,normalized growth,"S. cerevisiae deletion strains, locus YNL322C, strain KRE1, stronger effect = lower value",0.971
same,normalized growth,"S. cerevisiae deletion strains, locus YNR030W, strain Alg12, stronger effect = lower value",0.943
same,normalized growth,"S. cerevisiae deletion strains, locus YPL055C, strain LGE1, stronger effect = lower value",0.892
same,normalized growth,"S. cerevisiae deletion strains, locus YPL241C, strain CIN2, stronger effect = lower value",0.841 (active)
same,normalized growth,"S. cerevisiae deletion strains, locus YPR135W, strain CTF4, stronger effect = lower value",0.658
same,normalized growth,"S. cerevisiae strains, strain wild type, stronger effect = lower value",0.997
